Inconclusive results are not listed. Entries that show only a call come without a potency. Activity calls are given as the source filed them. Unless noted, calls come from the whole dose curve.
Tests used:
[1] = Cytotoxicity counterscreen for inhibitors of SARS-CoV-2 cell entry (AID 1645845); note: nearly all actives have a fitted effect of over 50% in size
Summary of the method: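 Expi293F/hACE2 cells seeded overnight; cpd pin-transferred in DMSO, 1 h preincubation, + media, 48 h 37 C 5% CO2; ATPLite 1step luminescence; normalized to cells and no cells.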

[2] = Primary qHTS to identify inhibitors of SARS-CoV-2 cell entry (AID 1645846); note: nearly all actives have a fitted effect of over 45% in size
Summary of the method: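 Entry measured by luciferase signal 48 h after adding SARS-CoV-2-S pseudotyped MLV particles to HEK293-ACE2 cells preincubated 1 h with compounds. Normalisation: bald particles and spike particles.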

[3] = VSVG counterscreen qHTS to identify inhibitors of SARS-CoV-2 cell entry (AID 1645847); note: nearly all actives have a fitted effect of over 65% in size; note: potency is the fitted concentration of half-maximal effect
Summary of the method: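 Luminescence read after 48 h infection at 37 C with VSV-G-pseudotyped MLV particles, following 1 h compound exposure of Expi293F cells stably expressing human ACE2; scaled between bald particle and VSV-G particle wells.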

[4] = Primary qHTS for inhibitors of nuclear receptor binding SET domain protein 2 (NSD2) in an isogenic RCH-ACV NSD2 p.E1099K mutant (9B) (AID 1645876; active = well fitted curve in the direction sought with a large enough effect; an effect the other way counts as inactive or inconclusive; note: nearly all actives have a fitted effect of over 70% in size; note: potency is the fitted concentration of half-maximal effect)
[5] = Primary qHTS for inhibitors of nuclear receptor binding SET domain protein 2 (NSD2) in an RCH-ACV wild type WT cells (2C) (AID 1645877; active = well fitted curve in the direction sought with a large enough effect; an effect the other way counts as inactive or inconclusive; note: nearly all actives have a fitted effect of over 70% in size; note: potency is the fitted concentration of half-maximal effect)
[6] = activity change, negative = inhibition: at 57.1 µM (top of the series) unless noted
[7] = SARS-CoV-2 pseudovirus cell entry assay, luminescence, at 57.1 µM (top of the series)

## CCCS(=O)(=O)Nc1ccc(F)c(C(=O)c2c[nH]c3ncc(-c4ccc(Cl)cc4)cc23)c1F
[1]
  Potency: inactive
[2]; [6]
  activity change, negative = inhibition: -8.78%
[3]
  Potency: 21.5 µM (active)

## Cc1cc2c(cc1C1(c3ccc(C(=O)O)cn3)CC1)C(C)(C)CCC2(C)C
[1]
  Potency: inactive
[2]; [6]
  Potency: inactive

## NC1=NC(=O)N2CC12 (stereo not given)
[1]
  Potency: inactive
[2]; [7]
  activity change, negative = inhibition: -95.3%
[2]; SARS-CoV-2 pseudovirus cell entry assay, luminescence, at 114 µM (top of the series)
  activity change, negative = inhibition: -13.1%
[4]
  Potency: inactive
[5]
  Potency: inactive

## COc1ncnc(NS(=O)(=O)c2ccc(N)cc2)c1OC
[1]
  Potency: inactive
[2]; [6]
  Potency: inactive
  activity change, negative = inhibition: -2.62%

## COc1ccc(C(=O)c2c(C)n(CCN3CCOCC3)c3cc(I)ccc23)cc1
[1]
  Potency: inactive
[2]; [6]
  activity change, negative = inhibition: -80.5%
[3]
  Potency: 30.4 µM (active)
[4]
  Potency: 18.6 µM (active)
[5]
  Potency: 14.8 µM (active)

## CCOC(=O)c1c(C)n(C)c2ccc(O)cc12
[1]
  Potency: inactive
[2]; [6]
  activity change, negative = inhibition: -9.91%

## NCCCC(N)(C(=O)O)C(F)F (stereo not given)
[1]
  Potency: inactive
[2]; [6]
  Potency: inactive

## C[C@@H]1CN(c2c(F)c(N)c3c(=O)c(C(=O)O)cn(C4CC4)c3c2F)C[C@H](C)N1
[1]
  Potency: inactive
[2]; SARS-CoV-2 pseudovirus cell entry assay, luminescence, at 27.1 µM (top of the series)
  activity change, negative = inhibition: -12.9%
[2]; [7]
  activity change, negative = inhibition: -5.48%

## CCCCC(CC)COC(=O)/C=C/c1ccc(OC)cc1 (stereo not given)
[1]
  Potency: inactive
[2]; [6]
  activity change, negative = inhibition: -3.29%

## Cc1cccc(-c2[nH]ncc2-c2ccc3ncccc3n2)n1
[1]
  Potency: inactive
[2]; [6]
  activity change, negative = inhibition: -1.7%

## CCc1c(C(=O)C(N)=O)c2c(OCC(=O)O)cccc2n1Cc1ccccc1
[1]
  Potency: inactive
[2]; [6]
  activity change, negative = inhibition: -66.7%
[3]
  Potency: inactive
[4]
  Potency: inactive
[5]
  Potency: inactive

## CN(C)CC/C=C1/c2ccccc2COc2ccc(CC(=O)O)cc21
[1]
  Potency: inactive
[2]; [6]
  Potency: inactive
  activity change, negative = inhibition: -14.5%

## Cc1n[nH]c(C)c1Cc1sc2c(c1C(=O)N1C[C@H](O)CO1)c(=O)n(C)c(=O)n2CC(C)C
[1]
  Potency: inactive
[2]; [6]
  activity change, negative = inhibition: -55.4%
[3]
  Potency: 1.24 µM (active)

Reference: PubChem BioAssay (NCATS)
